Data from ChEMBL document CHEMBL1157539, “Thousands of chemical starting points for antimalarial lead identification” (Nature, 2010).

Key:
Assay type in all cases: functional
[1] = tested on: Plasmodium falciparum; test: GSK_TCMDC: Inhibition of Plasmodium falciparum 3D7 in whole red blood cells, using parasite LDH activity as an index of growth. Test compounds present at 2uM
[2] = tested on: Plasmodium falciparum; test: GSK_TCMDC: Inhibition of Plasmodium falciparum Dd2 in whole red blood cells, using parasite LDH activity as an index of growth. Test compounds present at 2uM
[3] = tested on: HepG2; test: GSK_TCMDC: Percent inhibition of human HepG2 cell line. Test compounds present at 10uM.

Row | Compound | Inhibition [1] | Inhibition [2] | Inhibition [3]
1 | Cn1ccnc1-c1nc2ccccn2c1NCC(=O)Nc1ccccc1N1CCCCC1 | 85% | 57% | 16%
2 | CCOCc1cnc(C)nc1NCC(=O)c1c(C)[nH]c2cc(C)ccc12.I | 89% | 76% | 8%
3 | O=C(c1ccccc1[N+](=O)[O-])N(Cc1ccccc1)c1ccccn1 | 91% | 0% | 0%
4 | COc1ccc2nccc(CCN3CC(O)C(CNCc4ccc5c(n4)NC(=O)CS5)C3)c2n1.Cl (stereo unspecified) | 86% | 26% | 4%
5 | COc1ccc(-c2cccc(NC(=O)c3cccc(Cl)c3)c2)cc1CNC(C)C.O=C(O)C(F)(F)F | 100% | 8% | 15%
6 | COc1ccc(C(=O)NC(Nc2ccc([N+](=O)[O-])cc2)C(Cl)(Cl)Cl)cc1 (stereo unspecified) | 95% | 83% | 15%
7 | COc1ccc(Cl)cc1NC(=O)Nc1ccnc2ccccc12 | 100% | 44% | 13%
8 | O=C(Nc1ccc(Cl)cc1)c1cccc(S(=O)(=O)NC2CCN(CC3CCCCC3)CC2)c1.O=C(O)C(F)(F)F | 92% | 11% | 67%
9 | COc1ccc2nccc([C@@H](O)CN3CCC(NC(=O)C(c4cccs4)N4CCN(c5ccc(F)cc5)CC4)CC3)c2c1 (stereo partly specified) | 97% | 45% | 9%
10 | Cl.NC(=O)c1cccc(Nc2nccc(Nc3ccc(Oc4cccc(Cl)c4)c(Cl)c3)n2)c1 | 93% | 12% | 0%
11 | O=C(/C=C/c1cc(C(F)(F)F)ccc1F)NCCCCCN1CCC(c2c[nH]c3ccccc23)CC1 | 88% | 4% | 39%
12 | CC(=O)Nc1nc(C(=O)Nc2cccc(-c3ccc(-c4nc5ccccc5[nH]4)cc3)c2)cs1 | 100% | 60% | 88%
13 | Cc1noc(C)c1CN1Cc2ccccc2OC2(CCN(Cc3c[nH]c4cnccc34)CC2)C1.O=C(O)C(F)(F)F | 89% | 12% | 19%
14 | CN1CCCC1CCCOC(=O)c1ccc(N)cc1 (stereo unspecified) | 100% | 2% | 8%
15 | COc1ccccc1CNC(=O)c1cc(C2CC2)nc2c1cnn2C(C)C | 94% | 92% | 47%
16 | NC(=O)C1CCN(Cc2ccc(-c3cccc(-c4nc5cc(F)ccc5[nH]4)c3)cc2)CC1.O=C(O)C(F)(F)F | 90% | 3% | 10%
17 | CCN(CC)CCN(Cc1ccc(-c2ccc(C(F)(F)F)cc2)cc1)C(=O)Cn1c(CCc2cccc(F)c2F)nc(=O)c2ccc(C(F)(F)F)cc21.O=C(O)C(O)C(O)C(=O)O | 99% | 55% | 19%
18 | Cc1ccc(NC(=O)c2ccc(Cl)cc2)cc1-c1ccc(C(=O)Nc2ccncc2)cc1 | 98% | 5% | 36%
19 | O=C(Nc1ccc(Br)cc1)N1CCC(n2c(-c3ccccc3)nc3cccnc32)CC1 | 90% | 86% | 36%
20 | O=C(Nc1ccc(C(F)(F)F)cc1)c1cccc(S(=O)(=O)NC2CCN(CC3CCCCC3)C2)c1.O=C(O)C(F)(F)F (stereo unspecified) | 98% | 10% | 32%
21 | Cc1noc(-c2ccc(N3CCC(C(=O)N4CCN(C(C)C)CC4)CC3)cc2)n1.Cl | 95% | 0% | 0%

Row | Compound | Inhibition [1] | Inhibition [2] | Inhibition [3]
22 | Cc1ccc(C(=O)N2CCN(Cc3nccs3)CC2)cc1 | 86% | 0% | 0%
23 | COc1cc2c(=O)c(Cc3ccc(Cl)cc3)c(C)[nH]c2cc1F | 85% | 28% | 13%
24 | Br.CCC(CCON1C(N)=NC(N)=NC1(C)C)c1ccc(Cl)c(Cl)c1 (stereo unspecified) | 94% | 98% | 68%
25 | CCOC(=O)c1ccc(NC(=O)Nc2ccc(-c3ccc(-c4nc5ccccc5[nH]4)cc3)cc2)cc1 | 100% | 100% | 49%
26 | CCCC1N=C(N)N=C(N)N1c1cccc(C(F)(F)F)c1.Cl (stereo unspecified) | 95% | 7% | 22%
27 | Cl.O=c1n(CC2CCCCC2)c2cc(Cl)cc(OCCNc3ccncc3)c2n1CC1CCCCC1 | 100% | 64% | 2%
28 | COc1cc(NC(=O)/C=C/c2cc3ccccc3n2C)ccc1OCCN(C(C)C)C(C)C.Cl | 99% | 68% | 16%
29 | COc1cc2c(cc1OC)CN(CCCCNC(=O)c1ccc(NC(=O)c3cc(Cl)cc(Cl)c3)cc1)CC2 | 99% | 75% | 19%
30 | Cc1nnc(-c2cccc(Nc3ccnc4cc(-c5nccs5)ccc34)c2)o1.Cl | 95% | 89% | 38%
31 | Cc1cccc2nc(-c3ccc(-c4ccc(CNCCCNS(C)(=O)=O)cc4)s3)[nH]c12.O=C(O)C(F)(F)F | 99% | 4% | 13%
32 | O=C(/C=C/c1ccc(Cl)c(Cl)c1)NCCCCCN1CCCN(C(=O)Nc2cc(F)cc(F)c2)CC1 | 94% | 1% | 4%
33 | Cc1c(C)c2c(c(C)c1O)CCC(C)(CCC(=O)O)O2 (stereo unspecified) | 96% | 0% | 8%
34 | Nc1ncc(-c2ccc3nccc(-c4ccncc4)c3c2)cc1S(=O)(=O)N1CCCCC1 | 100% | 100% | 25%
35 | O=C(Nc1ccc(OC2CCN(Cc3ccc(F)cc3)CC2)c(Cl)c1)c1cccs1.O=C(O)C(F)(F)F | 95% | 96% | 7%
36 | CCOC(=O)c1c(CN(CC)CC)n(-c2ccccc2)c2cc(Br)c(O)cc12 | 93% | 46% | 14%
37 | COc1ccc2c(c1)[nH]c1c(C=Cc3ccccc3)nccc12.O=[N+]([O-])O | 91% | 6% | 19%
38 | CCc1c[nH]c2c(N3CCCCC3=O)cc(C(=O)N[C@@H](Cc3ccccc3)[C@H](O)CNCc3cccc(OC)c3)cc12.O=CO | 100% | 99% | 8%
39 | CC[C@H](NC(=O)c1c(CN2CCC(N3CCCCC3)CC2)c(-c2ccccc2)nc2c(Cl)c(O)ccc12)c1ccccc1.Cl | 100% | 66% | 0%
40 | Cc1nn(CCOC(=O)NC(NCC2COc3ccccc3O2)C(Cl)(Cl)Cl)cc1[N+](=O)[O-] (stereo unspecified) | 99% | 99% | 0%
41 | COc1ccc(-c2cnc3ccc(NCCCO)nn23)cc1OC | 98% | 90% | 9%
42 | Nc1nccc(-c2ccc3c(-c4cccc(F)c4)cnc(N)c3c2)n1 | 93% | 44% | 41%

Row | Compound | Inhibition [1] | Inhibition [2] | Inhibition [3]
43 | Cc1ccc(N2C(=O)C3C(C2=O)C2(c4ccccc4)C(=O)C3(c3ccccc3)C(c3ccccc3)=C2c2ccccc2)cc1 (stereo unspecified) | 92% | 96% | 17%
44 | COc1ccc(C2CCN(CCCNC(=O)c3ccc(NC(=O)c4ccc(Cl)cc4)cc3)CC2)c(OC)c1 | 99% | 58% | 26%
45 | Cc1cccc(C)c1CNc1cccc(-c2nc(C)c(C)[nH]2)c1.Cl | 99% | 44% | 58%
46 | Cc1cccc2nc(-c3ccc(-c4ccc(CNCc5ccc(S(C)(=O)=O)cc5)cc4)cc3)[nH]c12.O=C(O)C(F)(F)F | 93% | 38% | 19%
47 | COc1cc(C2NCC3(CCOCC3)c3cc4c(cc32)OCCO4)cc(OC)c1OC.Cl (stereo unspecified) | 95% | 2% | 24%
48 | Cc1[nH]c(C)c(-c2ccc(OCc3ccc(F)cc3)nc2)c(=O)c1Br | 97% | 97% | 41%
49 | CS(=O)(=O)c1cccc(-c2cnc3[nH]cc(-c4ccc(CCC(=O)O)cc4)c3c2)c1 | 97% | 99% | 1%
50 | O=C(CSc1nccn1C1CCCC1)Nc1cc(C(F)(F)F)ccc1Cl | 96% | 94% | 0%
51 | CSc1ccc2nccc(Nc3ccc(Oc4ccccc4)cc3)c2c1.Cl | 94% | 68% | 30%
52 | COc1cc(C(=O)NC2CC(C)(C)N(C)C(C)(C)C2)ccc1-c1nc2cc(Cl)c(Cl)cc2[nH]1 | 100% | 99% | 69%
53 | COCCN1CCC(N(Cc2ccc(-c3ccc(OC(F)(F)F)cc3)cc2)C(=O)Cn2c(CCc3cccc(F)c3F)cc(=O)c3ccccc32)CC1.O=C(O)C(O)C(O)C(=O)O | 96% | 92% | 100%
54 | CNCCNCc1cccc(-c2ccc(-c3nc4cc(C(F)(F)F)ccc4[nH]3)s2)c1.O=C(O)C(F)(F)F | 98% | 85% | 31%
55 | O=C(O)C(F)(F)F.c1cc(-c2ccc(CNCCc3ccncc3)cc2)cc(-c2nc3ccccc3[nH]2)c1 | 100% | 99% | 41%
56 | CS(=O)(=O)O.FC(F)(F)COc1c(CNCCCCCCNCc2ccc3ccccc3c2OCC(F)(F)F)ccc2ccccc12 | 100% | 79% | 100%
57 | COc1cc(N)cc2sc(N)nc12 | 99% | 99% | 0%
58 | CCCN1CCN(CC(O)CNC(=O)Nc2ccc(Br)cc2)CC1.O=C(O)C(F)(F)F (stereo unspecified) | 100% | 100% | 10%
59 | COc1ccc(NC(=O)[C@H](Cc2ccccc2)Nc2nc(NCCN3CCCC3)ncc2C)cc1.O=C(O)C(F)(F)F | 89% | 9% | 26%
60 | COC(=O)CCCOc1cc(Cc2cnc(N)nc2N)cc(OC)c1OC | 95% | 0% | 12%
61 | CN(C)c1ccnc2ccc(NC(=O)Nc3ccnc4ccccc34)cc12 | 100% | 99% | 15%
62 | COc1ccc(C2=CCN(c3ccc(Cl)c(Cl)c3)C2=O)cc1OCCN1CCCCC1.Cl | 97% | 99% | 19%
